PubChem BioAssay AID504834 (National Center for Advancing Translational Sciences (NCATS), 2011)
In all, about 320,000 compounds went through this assay and about 22,000 (6.9%) were called active. Inconclusive results (about 27%) are left out. Shown is part of a subset that was picked to be rich in actives. Unmarked numbers belong to inactive results. Calls come from the whole dose curve; as a rule, active = well fitted inhibition curve with a large enough effect; inconclusive = small, poorly fitted or top-dose-only effect, or another doubt; inactive = no such curve, though single readings can be large or run the other way.

Assay: Primary qHTS for delayed death inhibitors of the malarial parasite plastid, 96 hour incubation
Settings: P. falciparum luciferase reporter growth; series mostly up to 28.7 µM; activity change, negative = inhibition: at the top concentration
Summary of the method: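 Infected RBCs, 2% Hct / 0.05% parasitemia final; luciferase-reporter P. falciparum; cpd 96 h, 37 C, 5% CO2; luciferase detection reagent; luminescence.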
% is set by controls: 0 for no effect and ±100 for the full control effect; potency is the fitted concentration of half-maximal effect.

Row | SMILES | activity change, negative = inhibition | Potency
1 | CCOc1ccc(NC(=O)N(CC(C)C)CC(C)C)cc1 | 3.96% | 
2 | Cc1ccc(C2C3=C(Nc4[nH]n(-c5ccccc5)c(=O)c42)c2ccccc2C3=O)cc1 (stereo not given) |  | 11.7 µM (active)
3 | S=C(NCCc1ccccc1)NCC1CCCO1 (stereo not given) | 8.12% | 
4 | Cc1ccc(-n2c(SCC(=O)NCCC3=CCCCC3)nc3n[nH]c(C)c3c2=N)cc1Cl | -13.5% | 
5 | Oc1ccc2ccccc2c1N=Nc1nccs1 |  | 9.28 µM (active)
6 | COc1ccccc1C(=O)Nn1cnnc1 | -44.5% | 
7 | COc1ccc(-n2c(C)cc(C(=O)COC(=O)c3cc(OC)c(OC)cc3NC(=O)c3cccs3)c2C)cc1 |  | 2.62 µM (active)
8 | O=S(=O)(Nc1ccccc1Br)c1cccs1 | 9.4% | 
9 | COc1ccccc1CNC(=O)CCCn1c(=O)c2ccccc2n(CC(=O)NC2CCCC2)c1=O |  | 4.65 µM (active)
10 | CN(C)S(=O)(=O)c1cccc(NC(=O)COC(=O)c2cc(=O)[nH]c(=O)[nH]2)c1 | 6.59% | 
11 | CCCCOc1ccc(NC(=O)[C@@H]2CCCN2C(=O)C2CCN(S(=O)(=O)c3ccc(C)cc3)CC2)cc1 |  | 11.7 µM (active)
12 | Cc1occc(=O)c1OCc1c(Cl)cccc1Cl | -28.6% | 
13 | COc1ccccc1NC(=O)COC(=O)COc1ccccc1F | 2.96% | 
14 | Cc1cc([N+](=O)[O-])ccc1NCc1cccc([N+](=O)[O-])c1 |  | 10.4 µM (active)
15 | CCCCNC(=O)C1(O)c2ccccc2NC(=O)N1c1ccc(Cl)cc1 (stereo not given) | 11.4% | 
16 | CN(C)N1C(N)=C(C#N)C(c2ccc(Br)cc2)C2=C1CCCC2=O (stereo not given) |  | 2.94 µM (active)
17 | COc1ccc(-c2cc(C(=O)N(C)Cc3ccccc3)c3ccccc3n2)cc1 | -23.6% | 
18 | CCOc1ccc(NC(=S)N2CCC(NC(=O)c3ccccc3)CC2)cc1 | 14.6% | 
19 | CC(=O)N1CC[n+]2c(-c3ccc([N+](=O)[O-])cc3)csc21 | -3.07% | 
20 | Cc1cc([N+](=O)[O-])ccc1NC(=O)c1ccc(NC(=O)C(C)C)cc1 | 18% [at 5.75 µM] | 
21 | Cc1occc(=O)c1OCc1ccc(F)cc1 | 34.4% | 
22 | COc1cc(C2C(C#N)=C(C)NC3=C2C(=O)CC(C)(C)C3)ccc1O (stereo not given) | -20.7% | 
23 | CC(=O)NCCC(=O)Nc1cc(S(=O)(=O)N2CCCCC2)ccc1Oc1cccc(C)c1 | 2.09% | 
24 | CC1CCCCN1S(=O)(=O)CCNC(=O)c1ccccc1 (stereo not given) |  | inactive
25 | O=C(CSc1ccc(-c2ccc(Br)cc2)nn1)NCC1CCCO1 (stereo not given) | -3.49% | 

Row | SMILES | activity change, negative = inhibition | Potency
26 | CCOC(=O)c1c(C)[nH]c(C(=O)NCc2ccccc2OC)c1C | 55.2% | 
27 | CCCCNC(=O)C1CCC(=O)N1CCc1ccccc1 (stereo not given) | 14.2% | 
28 | Fc1cc(F)c2nc(N3CCOCC3)sc2c1 |  | 3.7 µM (active)
29 | O=C(Nc1ccc(Br)cc1)c1cc(S(=O)(=O)Nc2ccccn2)ccc1Cl | 9.51% | 
30 | CC(=O)NN1C(=O)c2ccccc2NC1c1ccccc1 (stereo not given) | -3.77% | 
31 | COc1ccc(C(=O)Nc2ccc3nc(N4CCCCC4)cc(C)c3c2)cc1OC |  | 11.7 µM (active)
32 | O=C(c1ccccc1)N1CCC(CC2CC(c3ccc(Cl)cc3)=NO2)(C(=O)NCC2CCCCC2)CC1 (stereo not given) |  | 1.04 µM (active)
33 | Cn1c(=O)c2ccccc2n(CC(=O)Nc2ccc3c(c2)OCCO3)c1=O | 1.42% | 
34 | CC(=O)c1cc2c(cc1NC(=O)Cn1nc(-c3ccc(F)cc3)ccc1=O)OCO2 | 23.7% | 
35 | CN(CCNC(=O)c1cc2c(-c3ccccc3F)nn(C)c2s1)C1CCCCC1 | 3.44% | 
36 | COc1ccc(CNS(=O)(=O)c2ccc(NC(=O)N3CCCCC3)cc2)cc1 | -9.06% | 
37 | CSC1=N/C(=C\c2ccc3c(c2)OCO3)C(=O)S1 | -18.9% | 
38 | O=C(O)CC1(CC(=O)Nc2cccc(C(F)(F)F)c2)CCCC1 | 24.4% | 
39 | COc1ccc(NC(=S)N2CCCC(CO)C2)c(OC)c1 (stereo not given) | -21.4% | 
40 | Cc1ccc(C)c(NS(=O)(=O)c2c(C)[nH]c(C)c2C(=O)N2CCCCC2)c1 | 29.7% | 
41 | O=C(c1c(F)cccc1F)N1CCN(c2ncc(Br)cn2)CC1 | 8.96% | 
42 | CN(c1ccccc1)S(=O)(=O)c1ccc(NC(=O)COc2ccccc2)cc1 | 0.845% | 
43 | Cc1cccc(Cn2c(SCCO)nc3c2c(=O)n(C)c(=O)n3C)c1 | -16.9% | 
44 | O=C(NCC#CCSc1nnc(-c2cccc3ccccc23)o1)c1cccs1 | -16.4% | 
45 | CC(C)Nc1nnc(SC(C)C(=O)N(C)C2CCCCC2)s1 (stereo not given) | -6.33% | 
46 | COc1ccc(-c2cn[nH]c2-c2ccc(OC)cc2)cc1 | 3.34% | 
47 | COc1cc(/C=N/NC(=O)CNC(=O)c2ccncc2)ccc1OC(C)=O | 33% | 
48 | CC(C)C(C(=O)NCc1ccco1)N(CC1CCCO1)C(=O)CNS(=O)(=O)c1ccc(F)cc1 (stereo not given) | -19.1% | 
49 | COC(=O)[C@@H]1CCCN1C(=O)c1cc(COc2cccc3cccnc23)on1 | -7.96% | 
50 | CNS(=O)(=O)c1cccc(C(=O)NC2CCCc3ccccc32)c1 (stereo not given) | -8.59% | 
